Compound activity: PubChem, National Center for Advancing Translational Sciences (NCATS)
TDP1 cell CPT: growth inhibition of DT40 Tdp1-/-;hTDP1 cells with camptothecin (screen for TDP1 inhibitors); 420,000 compounds, 12% hits; AID 686979; chicken DT40 Tdp1-/-;hTDP1 cells + 20 nM CPT, ATP luminescence, 48 h; Potency, µM (highest dose often 46.2 µM), for the others: top-dose activity change, negative = growth inhibition, hits mostly inhibitors; also: potency is read from the fitted curve at half-maximal effect; nearly all actives have a fitted effect of over 55% in size
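Chicken DT40 Tdp1-/- cells complemented with human TDP1, 400 cells/well, exposed to compounds plus 20 nM camptothecin for at least 48 h at 37 C; viability read as ATP content by CellTiter-Glo luminescence.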
HT1080-NT tox: kills 2HG-producing HT-1080-NT fibrosarcoma cells; HT-1080-NT fibrosarcoma viability, CellTiter-Glo ATP luminescence, 48 h; Potency, µM (titrated, usually from 46.1 µM), for the others: at the top dose activity, negative = less viability, usual class: cytotoxic; 360,000 compounds, 1.6% hits; AID 686970;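 also: NT is the 2HG producing partner of a matched IDH1 knockdown line; potency is read from the fitted curve at half-maximal effect; 0% = DMSO-treated cells and -100% = media-only wells without cells; nearly all actives have a fitted effect of over 55% in size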
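HT-1080-NT fibrosarcoma cells (2HG-overproducing), 750 cells/well in RPMI with 5% FBS, dosed after 2 h and incubated 48 h at 37C. CellTiter-Glo luminescence normalized to DMSO and no-cell wells; concentration-response curves fitted and classed.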
TDP1 cell noCPT: qHTS for Inhibitors of human tyrosyl-DNA phosphodiesterase 1 (TDP1): qHTS in cells in absence of CPT | DT40 Tdp1-/- hTDP1 cells, no CPT, ATP luminescence, 48 h | Potency, µM (series often up to 46.2 µM), without a hit: at the highest dose activity change, negative = growth inhibition, hits mostly inhibitors | 420,000 compounds, 15% hits; also: potency is read from the fitted curve at half-maximal effect; nearly all actives have a fitted effect of over 55% in size
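Camptothecin absent (DMSO only). Human TDP1-complemented DT40 knockout cells, 400 cells/well, 37 °C for minimum 48 hr; ATP measured via CellTiter-Glo, 30 min dark incubation, luminescence.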
uPA surface inh: blocks generation of uPA at the cell surface; cell surface uPA generation assay, qHTS; Potency, µM (series often up to 38.3 µM), inactives show at the highest dose activity change, negative = inhibition, usual class: inhibitors; 330,000 compounds, 0.31% hits; active = well fitted inhibition curve with a large enough effect; inconclusive = small, poorly fitted or top-dose-only effect; inactive = no such curve, though single readings can be large or run the other way; tested in mouse RAW 264.7 cells; also: potency is read from the fitted curve at half-maximal effect; nearly all actives have a fitted effect of over 55% in size
HT1080 IDH1KD tx: HT-1080 IDH1 knockdown cell toxicity (counter line). AID 686971. HT-1080 IDH1 knockdown viability, ATP luminescence, 48 h. 360,000 compounds, 2% hits. Potency, µM (series often up to 46.1 µM), for the others: top-dose activity, negative = toxicity, actives largely listed as cytotoxic;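 also: potency is read from the fitted curve at half-maximal effect; 0% = DMSO wells and -100% = cell-free medium wells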
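IDH1KD HT-1080 cells, 750/well, RPMI + 5% FBS; compound pinned after 2 h settling; 48 h, 37 °C; CellTiter-Glo luminescence; % activity normalised to DMSO and no-cell wells; curves fitted, classed by r2 and efficacy.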
IL-1B inflam inh: blocks inflammasome-driven IL-1 beta release; THP-1 LPS/ATP IL-1B secretion, AlphaLISA, 16 h; active compounds read low; activity change, % at 57.5 µM; 360,000 compounds, 4.7% hits; AID 743279; in the data active = activity change below about -50%; inconclusive = mostly about -30% to -49%
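THP-1 cells pretreated 1 hr with compounds (up to 57.5 uM final), then stimulated with LPS (250 ng/mL final) plus ATP (1.25 mM final); secreted IL-1B measured by AlphaLISA after 16 hr, decreased signal indicating inhibition.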
The depositor's hits bear a star; ? = inconclusive; · = not tested or not shown; [ ] = dose if it differs, or a comment. Sampled rows, rich in hits. Any-hit rate of the full collection: about 19%. Unless noted, calls follow the shape of the dose curve; as a rule, active = well fitted curve in the direction sought with a large enough effect; inconclusive = small, poorly fitted or top-dose-only effect, or another doubt; inactive = no such curve, though single readings can be large; an effect the other way counts as inactive or inconclusive. Unless noted, % is scaled to controls: 0 for no effect and ±100 for the full control effect.

SMILES | TDP1 cell CPT | HT1080-NT tox | TDP1 cell noCPT | uPA surface inh | HT1080 IDH1KD tx | IL-1B inflam inh
CSc1ccccc1NC(=O)c1ccccc1 | 7% | 16% | 6% | -3% | 9% | -11
CCCCCCCCC#CCC#CCC#CCCCC(=O)O | 5%[4.12 µM] | · | -8%[4.12 µM] | · | · | ·
COc1ccc(NC(=S)N2CCNC(=O)C2CC(=O)Nc2cccc(Cl)c2C)cc1 (stereo not given) | 2% | -15% | -13% | -2% | -13% | ?
Cc1cccc(C(=O)Nc2ccc3oc(-c4ccncc4)nc3c2)c1 | 21µM* | · | 12µM* | · | · | ·
CC(=O)C1[C@H](N(C)C)CC2C3CC=C4CC(O)CC[C@]4(C)C3CC[C@@]21C (stereo not given in full) | 3% | 15% | 24% | 4% | 12% | 13
COc1ccccc1N1CCN(c2ncc(C(=O)N3CCN(c4cccc(Cl)c4)CC3)c3ccccc23)CC1 | 2.6µM* | 15% | 2.6µM* | 6% | 10% | 12
CCCN(CC)C(CC)C(=O)Nc1c(C)cccc1C (stereo not given) | 0% | · | -13% | · | · | ·
Cc1ccc(NC(=O)/C=C/c2ccccc2Cl)cc1Cl | -19% | · | -22% | · | · | ·
CC(C)OC(=O)c1cc2c(ccn2C)n1CC(=O)N(Cc1ccccc1)c1ccc(F)cc1 | 16µM* | ? | 21µM* | -3% | 21µM* | 0
Cn1nc(-c2ccccc2)cc1NC(=O)[C@@H]1O[C@H](CO)[C@H](O)[C@H](O)[C@H]1O | -24% | 6% | -9% | · | 0% | 23
O=C(NCc1ccc2c(c1)OCO2)c1ccc(N2C(=O)C3CCCCC3C2=O)cc1 (stereo not given) | 0% | 2% | 0% | 7% | 0% | -2
CCC(/C=C1\Sc2ccc(OC)cc2N1CCO)=C\c1sc2ccc(OC)cc2[n+]1CCO | 3.3µM* | ? | 5.2µM* | -10% | ? | -113*
COc1ccc(NC(=O)C[C@H]2C(=O)N(c3ccc(OC)cc3)C[C@@H]2CSC)cc1 | -23% | -3% | ? | · | 9% | 2
CC(Sc1ncnc2sc(-c3ccccc3)cc12)C(=O)NCC1CCCO1 (stereo not given) | ? | -11% | 23µM* | ? | ? | -26
COC(=O)c1cc(S(=O)(=O)N2CCCC2=O)c(Cl)cc1Cl | 2% | -20% | -4% | -1% | -21% | ?
COc1ccc(Nc2nc(-c3ccccc3O)nc3ccccc23)cc1 | ? | ? | 18µM* | -12% | ? | ·
COc1cc(CNC(C)C23CC4CC(CC(C4)C2)C3)ccc1OCC(=O)NC(C)(C)C (stereo not given) | -107% | ? | 21µM* | -1% | 23µM* | -88*
COc1cccc(/C=C/c2ccncc2)c1OC | ? | 8% | 23µM* | -15% | 10% | -9
O=C(Nc1cc(NC(=O)c2ccccc2Cl)ccc1Cl)c1ccccc1 | ? | · | 21µM* | · | · | ·
Cc1ccc(Cl)c(OCCN2CCc3ccccc3C2)c1 | ? | -9% | 23µM* | 9% | -13% | -11
CC(NC(=O)COC(=O)c1ccc(CO)cc1)C1CC2CCC1C2 (stereo not given) | ? | -7% | 5% | 12% | 4% | 0
COc1ccccc1-c1cc(NC=O)c2ncc(-c3cccc(C(C)=O)c3)n2c1 | 6.5µM* | ? | 7.3µM* | · | ? | 5
Cc1ccccc1Cn1c2ccccc2c2cnn(CC(=O)NCc3ccccn3)c(=O)c21 | ? | ? | ? | -5% | ? | 4
